The supplement of paper PMC7411640
Structures can show the parent of a compound that is named as a salt.

Test system: MDA-MB-468
Experiment: phospho-S6 immunofluorescence (DAPI-normalised), per-plate z-score; higher = higher phospho-S6 signal (less pathway suppression)
Conditions: 24 h
Procedure: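 GPCR-targeted compound library (MedChemExpress HY-L006) tested on MDA-MB-468 PTEN-null TNBC cells in 384-well plates at 0.1, 1 or 10 uM, combined with vehicle, GDC0941 450 nM or lapatinib 1 uM, for 24 h. Phospho-S6 (S240/244) immunofluorescence normalised to DAPI and expressed as a per-plate z-score; values are the mean of biological triplicates.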

Structure (SMILES) | phospho-S6 immunofluorescence (z-score) (co-treatment: GDC0941 450 nM) | phospho-S6 immunofluorescence (z-score) (co-treatment: lapatinib 1 uM) | phospho-S6 immunofluorescence (z-score) (co-treatment: vehicle)
O=C(Nc1cccc2c(=O)cc(-c3nnn[nH]3)oc12)c1ccc(OCCCCc2ccccc2)cc1 [Pranlukast] (compound 10 µM) | 0.87 | 0.55 | -0.36
CCC(=O)OCC(=O)[C@@]1(OC(=O)CC)[C@@H](C)C[C@H]2[C@@H]3CCC4=CC(=O)C=C[C@]4(C)[C@@]3(Cl)[C@@H](O)C[C@@]21C [Beclometasone dipropionate] (compound 10 µM) | 0.45 | 0.54 | 0.15
COC(=O)[C@H]1[C@H]2C[C@H]3c4[nH]c5ccccc5c4CCN3C[C@H]2CC[C@@H]1O [Rauwolscine (hydrochloride)] (compound 10 µM) | 0.42 | 0.38 | -0.22
C[C@](N)(Cc1ccc(O)c(O)c1)C(=O)O (compound 10 µM) | -0.58 | 0.11 | -0.1
CCCNS(=O)(=O)Nc1ncnc(OCCOc2ncc(Br)cn2)c1-c1ccc(Br)cc1 [Macitentan] (compound 10 µM) | 0.32 | 0.71 | -0.16
CC(C)Oc1ccc(-c2nc(-c3cccc4c3CC[C@@H]4NCCO)no2)cc1C#N [Ozanimod] (compound 10 µM) | 0.72 | -0.62 | -0.3
O=C(c1ccc(F)cc1)N1CCC[C@H](c2nc(-c3ccc(F)cc3)no2)C1 (compound 10 µM) | -2.64 | -3.29 | -2.93
CCN(CCCc1ccccc1)CCCc1ccccc1 [Alverine (citrate)] (compound 10 µM) | -0.52 | -1.04 | 0.02
Cc1ccccc1C(=O)Nc1ccc(C(=O)N2CCCC(N(C)C)c3ccccc32)cc1 (configuration not stated) [Mozavaptan] (compound 10 µM) | -0.25 | -0.18 | -0.16
